HIF-2a block: HIF-2a reporter inhibitors, primary screen, luminescence, 786-0 RCC cells; hit rate 0.72% among 360,000; inhibition, % at 18.8 µM; 786-0 RCC cells HIF-2a reporter, luciferase luminescence, overnight;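 active = inhibition of the luminescence signal of 40% or more relative to plate controls, in a single-dose primary screen at 18.75 µM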
KKLEB tox: cytotoxicity in KKLEB CF airway cells, primary screen, cytotoxicity control for CF NF-kB inhibitor project, cell-based, uHTS, fluorescence assay plates | KKLEB CF airway cells viability, ATPlite luminescence, overnight; stronger effect = lower value; cells stimulated with P. aeruginosa culture filtrate | activity change (cytotoxicity), % at 5 µM | hit rate 0.36% among 360,000 | AID 602141, 2011;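 active = corrected activity change at or below -50% at 5 µM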
PPC-1+TRAIL kill: compounds killing PPC-1 cancer cells with TRAIL present, primary screen, TRAIL potentiator project, ATPLite luminescence, uHTS. PPC-1 cells + TRAIL, ATPLite viability luminescence. cell killing (% activity), % at 4 µM or 5 µM. hit rate 0.41% among 220,000. AID 1443, 2008;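 active = cell killing above 50% in the first pass at 4 µM, then a duplicate retest at 5 µM averaging 50% or more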;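 note: plate controls were cells with TRAIL plus DMSO for no effect and medium-only wells lacking cells for full effect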
iPSC survival up: enhancers of single-cell hiPSC survival, primary screen, ATPlite luminescence; 100% = ROCK inhibitor wells, 0% = DMSO; survival enhancement, % at 20 µM; hit rate 0.044% among 360,000; in the data active = survival enhancement above about 18%;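 note: cells exposed to compounds for 16 hours before the ATP read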
CF NFkB inh: inhibitors of PAF-induced NF-kB signaling, primary screen, cell-based, GFP fluorescence, uHTS; KKLEB NF-kB-GFP reporter, GFP fluorescence overnight; inhibition, % at 5 µM; hit rate 0.86% among 360,000;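 active = at least 50% inhibition at 5 µM, scaled per plate between neutral and stimulator controls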;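 note: PAF is a Pseudomonas aeruginosa culture filtrate used as stimulus; plate controls were PAF-stimulated DMSO wells for no effect and unstimulated DMSO wells for full effect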
TRAIL sens C8: viability loss with TRAIL in NB7+C8 cells, primary screen, TRAIL sensitizer project, cell-based, ATPlite luminescence | inhibition (viability loss, TRAIL sensitization), % at 10 µM | hit rate 1% among 360,000 | AID 624354, 2012;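 active = compounds causing at least 50% loss of cell viability in the single-dose screen, relative to plate controls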
Mdm2-MdmX confirm: retested Mdm2-MdmX interaction blockers, confirmation, cell-based, luminescence, single concentration, set 2; shares compounds with HIF-2a block; SaOS-2 split-luciferase Mdm2/MdmX complementation; inhibition, % at 8 µM; hit rate 99% among 740;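 active = mean inhibition of the luminescence signal across two replicates at or above 26 percent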
Target sequence (O15151 whole entry, looked up): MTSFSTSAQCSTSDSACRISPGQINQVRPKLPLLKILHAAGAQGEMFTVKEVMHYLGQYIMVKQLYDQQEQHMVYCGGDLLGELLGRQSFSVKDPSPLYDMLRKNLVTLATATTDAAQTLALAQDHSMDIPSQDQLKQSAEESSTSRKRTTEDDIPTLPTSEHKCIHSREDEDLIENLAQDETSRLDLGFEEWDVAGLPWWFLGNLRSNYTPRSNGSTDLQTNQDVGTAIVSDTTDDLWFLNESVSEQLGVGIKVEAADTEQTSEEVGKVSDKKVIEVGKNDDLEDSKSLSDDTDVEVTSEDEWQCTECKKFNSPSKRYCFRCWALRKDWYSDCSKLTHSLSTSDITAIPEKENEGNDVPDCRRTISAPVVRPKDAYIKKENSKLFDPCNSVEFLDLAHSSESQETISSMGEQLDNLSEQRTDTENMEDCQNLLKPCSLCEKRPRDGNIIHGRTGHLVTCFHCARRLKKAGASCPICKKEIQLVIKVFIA
Target sequence (Q00987 whole entry, looked up): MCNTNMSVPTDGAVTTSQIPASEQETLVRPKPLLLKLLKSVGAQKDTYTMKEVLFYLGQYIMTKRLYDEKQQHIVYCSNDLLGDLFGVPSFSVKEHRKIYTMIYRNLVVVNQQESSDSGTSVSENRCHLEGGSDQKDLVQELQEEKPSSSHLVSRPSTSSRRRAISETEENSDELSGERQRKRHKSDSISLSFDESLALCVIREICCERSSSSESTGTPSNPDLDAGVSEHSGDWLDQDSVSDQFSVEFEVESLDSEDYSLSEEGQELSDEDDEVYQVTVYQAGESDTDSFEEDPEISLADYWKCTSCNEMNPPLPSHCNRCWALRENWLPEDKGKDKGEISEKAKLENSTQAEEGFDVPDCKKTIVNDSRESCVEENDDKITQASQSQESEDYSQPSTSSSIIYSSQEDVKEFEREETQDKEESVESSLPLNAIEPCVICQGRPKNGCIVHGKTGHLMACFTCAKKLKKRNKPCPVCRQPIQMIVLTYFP
HIF-2a conf: HIF-2a reporter inhibitor retest, confirmation, luminescence, 786-0 RCC cells | inhibition, % at 18.8 µM | shares compounds with HIF-2a block | HIF-2a luciferase reporter luminescence, overnight | hit rate 56% among 1,800;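 active = mean inhibition across four replicates of at least 40 percent at the single tested concentration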
HIF-1a counter: HIF-1a luciferase reporter signal reduction – MiaPaCa-2 cells, single concentration, counter-screen for HIF-2a inhibitor project, confirmation | shares compounds with HIF-2a block | MiaPaCa-2 HIF-1a luciferase reporter, desferoxamine, overnight | inhibition, % at 18.8 µM | hit rate 72% among 1,800 | AID 651589, 2012;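 active = mean inhibition of the reporter signal across four replicates at the single tested dose of 50% or more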
* hit, by the source's call; . = no result shown. An excerpt weighted towards active compounds, which were near 2.2% of everything screened.

SMILES	HIF-2a block	KKLEB tox	PPC-1+TRAIL kill	iPSC survival up	CF NFkB inh	TRAIL sens C8	HIF-2a conf	HIF-1a counter	others
O=C(O)c1cccc(S(=O)(=O)N2CCN(Cc3ccc4c(c3)OCO4)CC2)c1	2.8	-4.8	.	-0.2	1.3	-1.5	.	.
CCc1ccc(-c2nc(CS(=O)CC(=O)NCc3ccccc3)c(C)o2)cc1 (configuration not stated)	50.2*	0.0	.	-0.5	-3.2	-2.7	44.8*	55.1*
O=C(Nc1ccc(Cc2ccncc2)cc1)c1ccc([N+](=O)[O-])o1	53.5*	-4.0	.	-0.5	44.7	30.0	27.0	101.5*
CCCN(CCO)CCCc1ccccc1	8.9	1.9	1.9	1.0	1.8	-0.3	.	.
Cc1ccccc1OCC(O)CNC1CCC(NCC(O)COc2ccccc2C)CC1 (configuration not stated)	93.5*	-37.1	.	-0.6	37.5	92.8*	20.9	104.9*	Mdm2-MdmX confirm=103.2*
CC(C)(C)[C@H](N)C(=O)N[C@H]1CCC2C3CC=C4C[C@@H](O)CC[C@]4(C)C3CC[C@@]21C (some centres not stated)	93.7*	-68.1*	.	-4.6	-28.1	40.0	7.2	104.7*	Mdm2-MdmX confirm=103.2*
Cc1ccc(N2C(=O)CC(C)CC2=O)cc1	6.6	2.5	.	0.1	14.1	-0.5	.	.
C1=CC2=NC34CCCCC3CC3=C(CCCC3)N4C2=CC1=NC1CCCCC1 (configuration not stated)	17.2	0.1	.	-0.2	17.3	21.5	.	.	Mdm2-MdmX confirm=52.0*
Cc1cc(SCC(=O)Nc2ccccc2)nc(C)n1	9.1	-5.7	7.0	0.6	1.0	-11.8	.	.
CSc1nnc(NC(=O)c2nc(S(=O)(=O)Cc3ccccc3F)ncc2Cl)s1	68.5*	-78.9*	.	-0.4	95.2*	80.9*	24.2	105.9*	Mdm2-MdmX confirm=102.2*
COC(=O)COc1ccc(-c2nccc(-c3ccc(Br)cc3)n2)cc1	40.7*	1.4	.	1.1	8.4	-8.4	42.8*	7.8
O=C(Nc1ccc(S(=O)(=O)N2CCCC2)cc1)c1ccc([N+](=O)[O-])o1	77.2*	-14.6	.	-3.0	82.6*	46.1	49.6*	93.6*
COc1ccc(C2(CNS(=O)(=O)c3ccccc3)CCOCC2)cc1	15.4	-2.8	14.9	3.3	12.0	-5.4	.	.
O=C(c1cc(COc2ccc(F)cc2Cl)on1)N1CC2C[C@@H]3CC1C[C@H](C2)C3	-250.9	-21.6	.	0.5	-3.4	13.1	.	.
COc1ccc(/C=C2\N=C(SC)N(c3ccccc3OC)C2=O)cc1	-86.4	-0.4	-8.0	-0.2	-4.2	15.8	.	.	Mdm2-MdmX confirm=100.0*
O=C(COC(=O)CCCOc1ccc(Cl)cc1Cl)NCc1ccc(F)cc1	52.3*	0.5	20.7	-2.6	4.3	-5.8	46.1*	40.5
O=C(c1cc(C2CC2)nc2ccc(Br)cc12)N1N=C(C(F)F)CC1(O)C(F)F (configuration not stated)	57.2*	-14.4	-1.0	1.9	13.0	29.0	35.1	65.3*
Cc1ccc(-c2nn3c(C)nnc3s2)cc1NC(=O)c1ccc(-c2cccc(Cl)c2)o1	-14.7	4.2	27.1	5.8	2.3	7.4	.	.
CCCCCCCCCCCCCCCC[N+](C)(C)CCl	54.5*	-33.2	.	-1.8	40.9	90.5*	39.1	74.8*
COc1cc(NC(=O)c2ccccc2Cl)c2ncccc2c1	-25.4	2.4	.	0.0	17.8	26.1	.	.
COC(=O)COc1ccc2oc(=O)cc(-c3cc4cccc(OC)c4o3)c2c1	0.3	-17.3	.	0.0	18.0	1.4	.	.
O=C(CCN1C(=O)c2ccccc2C1=O)Oc1ccc2ccccc2c1	16.0	-2.3	24.8	0.0	-7.6	-0.5	.	.
OC(c1cc(-c2ccc(C(F)(F)F)cc2)nc(C(F)(F)F)c1)C1CCCCN1 (configuration not stated)	75.3*	-70.5*	1.4	-0.8	68.0*	34.8	5.4	106.5*	Mdm2-MdmX confirm=103.2*
CCOC1=C2[C@@H](CN(S(=O)(=O)c3ccc(C)cc3)[C@H]2c2ccccc2F)[C@H]2C(=O)NC(=O)[C@H]2C1	2.7	-2.9	.	-1.9	-7.3	-8.5	.	.
COc1ccc(NC(=O)CN2CCN(CC(=O)Nc3ccc(F)cc3)CC2)c(OC)c1	13.1	4.3	.	-0.4	-6.4	9.3	.	.
SMILES	HIF-2a block	KKLEB tox	PPC-1+TRAIL kill	iPSC survival up	CF NFkB inh	TRAIL sens C8	HIF-2a conf	HIF-1a counter	others
CCN(CC)C(=O)CC(c1cc(OC)c(OC)c(OC)c1)c1c(OC)cc(OC)c2c(-c3ccccc3)cc(=O)oc12 (configuration not stated)	-19.2	3.5	2.2	-1.2	-31.1	1.0	.	.
CNC(=O)Cn1nc(-c2ccc(C)cc2)c2ccccc2c1=O	11.8	3.3	.	1.4	-5.8	-18.8	.	.
OC[C@@H]1CN(Cc2ccco2)C[C@H](n2cnc3c(N4CCN(c5ccccc5)CC4)ncnc32)O1	3.6	-3.6	.	-2.2	-18.3	16.0	.	.
CSC1=NC=C(C#N)C2=NC(c3c(Cl)cccc3Cl)NN12 (configuration not stated)	64.7*	0.7	.	0.1	-12.0	-10.8	1.2	5.2
Cc1ccc(C2=NOC(C)(c3nnc(-c4ccc(Cl)cc4)o3)C2)cc1 (configuration not stated)	-3.7	-15.2	-2.4	0.8	-7.7	-9.1	.	.
Cc1noc(-c2ccc(Cl)cc2)c1C(=O)O/N=C(\N)c1ccc(C(C)(C)C)cc1	0.0	-2.5	10.3	-0.1	10.0	94.4*	.	.	Mdm2-MdmX confirm=102.7*
O=C(CNCc1ccccc1)NCCCN1CCCC1=O	5.1	-18.9	.	0.9	15.6	-9.3	.	.
COc1ccc(N2CCN(C(=O)CCCCCn3c(=S)[nH]c4ccc(N5CCOCC5)cc4c3=O)CC2)cc1	-10.2	-5.1	.	-0.6	-11.4	15.0	.	.
c1ccc2c(c1)nnn2Cn1nnc2ccccc21	-20.3	-0.3	.	-3.5	9.4	8.9	.	.
COc1ccc(/C=C/C(=O)Nc2ccccc2C(=O)N2CCCC2)cc1	-103.3	6.4	16.1	-0.9	-25.5	25.8	.	.
COc1cc(CNCCc2ccc(S(N)(=O)=O)cc2)ccc1OCc1ccc(Cl)cc1	74.8*	-24.4	18.4	-1.1	19.8	42.8	-7.9	93.5*
Cc1ccc(N(NC(=O)C(O)(c2ccccc2)c2ccccc2)C(=O)CCl)cc1	50.2*	-66.4*	30.4	-1.1	57.8*	54.4*	32.2	99.3*	Mdm2-MdmX confirm=102.2*
O=C(Cn1ncc(Cl)c(Cl)c1=O)N1CCc2ccccc21	93.7*	-87.8*	31.3	0.0	102.8*	96.2*	98.1*	106.1*
